# Shown are actives, neighbours in structure and some others; about 9.2% of the full set was active somewhere.
# Rab9 promoter act – qHTS Assay for Rab9 Promoter Activators. Huh7 Rab9 promoter-luciferase reporter, luminescence, 24 h. Potency, µM (titrated, usually from 9.22 µM), most hits filed as activators. 320,000 tested, 2.8% active; further: nearly all actives have a fitted effect of over 60% in size
#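 Promoter activation is measured as luciferase luminescence in Huh7 cells stably transfected with a Rab9 promoter–luciferase construct, following 24 h compound exposure at 37 °C and 10 min reagent incubation at ambient temperature.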
# SMN2 splice enh – qHTS Assay for Enhancers of SMN2 Splice Variant Expression; HEK293 SMN2-luciferase splicing reporter, luminescence, 30-36 h; Potency, µM (titrated, usually from 46.1 µM), most hits filed as activators; 210,000 tested, 2.8% active; AID 1458, 2008; further: nearly all actives have a fitted effect of over 55% in size
#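 qHTS luciferase splicing reporter: luminescence rises when SMN2 exon 7 is included in transfected HEK293 cells. Compound exposure lasted 30-36 h at 37C, with 4.5 mM final sodium butyrate as control, followed by a ONE-Glo read.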
# NPC1 promoter act – qHTS Assay for NPC1 Promoter Activators | 320,000 tested, 2.4% active | Potency, µM (titrated, usually from 9.22 µM), hits mostly activators | Huh7 NPC1 promoter luciferase reporter, 24 h; further: nearly all actives have a fitted effect of over 60% in size
#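 NPC1 promoter–luciferase Huh7 cells; 24 h compound; luminescence.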
# ELG1 genotox – qHTS screen for small molecules that induce genotoxicity in human embryonic kidney (HEK293T) cells expressing luciferase-tagged ELG1; HEK293T ELG1-luciferase reporter, luminescence, 16 h; Potency, µM (titrated, usually from 46 µM), hits mostly activators; 330,000 tested, 1.3% active; AID 504466, 2011; further: nearly all actives have a fitted effect of over 60% in size
#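 Step 1: seed 2,000 HEK293T ELG1-luciferase cells per well. Step 2: add compound or DMSO, incubate 16 hr at 37 °C. Step 3: ONE-Glo, 30 min at room temperature, read luminescence.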
# ELG1 repair inh – qHTS screen for small molecules that inhibit ELG1-dependent DNA repair in human embryonic kidney (HEK293T) cells expressing luciferase-tagged ELG1; AID 504467, 2011; 330,000 tested, 2.3% active; Potency, µM (series often up to 46.1 µM), actives largely listed as inhibitors; HEK293T ELG1-luciferase reporter, luminescence, 16 h; DNA damage induced by 5-fluorouridine; further: nearly all actives have a fitted effect of over 55% in size
#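 Overnight (16 hr) co-exposure of 2,000 cells/well to 5-fluorouridine and compound at 37 °C preceded detection. Luciferase was quantified via ONE-Glo luminescence; loss of signal denotes inhibition.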
# FLuc modulator – qHTS profiling assay for firefly luciferase inhibitor/activator using purifed enzyme and Km concentrations of substrates (counterscreen for miR-21 project). Luciferin 4-monooxygenase (Photinus pyralis), P08659. purified FLuc, Km substrates, luminescence inhibition. Potency, µM (doses to about 57.5 µM), actives largely listed as inhibitors. 360,000 tested, 6.9% active. AID 588342, 2011; further: nearly all actives have a fitted effect of over 55% in size
# Target sequence (P08659 whole entry, looked up): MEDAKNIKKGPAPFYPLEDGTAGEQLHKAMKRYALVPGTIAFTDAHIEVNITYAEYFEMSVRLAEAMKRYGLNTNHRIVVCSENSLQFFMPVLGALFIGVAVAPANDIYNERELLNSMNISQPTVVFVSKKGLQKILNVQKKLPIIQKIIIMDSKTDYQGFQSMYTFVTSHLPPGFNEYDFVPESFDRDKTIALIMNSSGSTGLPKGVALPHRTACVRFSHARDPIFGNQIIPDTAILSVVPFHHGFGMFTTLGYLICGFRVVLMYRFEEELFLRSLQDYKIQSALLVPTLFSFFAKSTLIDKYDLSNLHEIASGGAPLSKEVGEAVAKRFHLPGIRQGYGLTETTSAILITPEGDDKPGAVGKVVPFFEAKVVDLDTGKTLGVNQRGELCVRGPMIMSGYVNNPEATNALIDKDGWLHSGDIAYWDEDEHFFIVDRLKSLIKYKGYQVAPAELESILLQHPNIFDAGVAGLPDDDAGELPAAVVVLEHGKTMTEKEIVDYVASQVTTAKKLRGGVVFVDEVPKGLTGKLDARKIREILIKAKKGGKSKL
#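 Purified P. pyralis luciferase, 10 nM final, with Km-level 10 uM D-luciferin and 10 uM ATP in 50 mM Tris acetate pH 7.5, 10 mM Mg acetate, 0.01% Tween-20, 0.05% BSA; 6-point qHTS titration about 60 µM downward; luminescence read.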
# Numbers stand for hits; 0 = inactive; ? = inconclusive; - = no result given; [ ] = dose if it differs, or a comment. The call rests on the fitted dose curve; in most records, active means well fitted curve in the direction sought with a large enough effect; inconclusive means small, poorly fitted or top-dose-only effect, or another doubt; inactive means no such curve, though single readings can be large; an effect the other way counts as inactive or inconclusive.
SMILES,Rab9 promoter act,SMN2 splice enh,NPC1 promoter act,ELG1 genotox,ELG1 repair inh,FLuc modulator
CC(=O)c1cccc(NC(=O)Nc2ccc3c(c2)CCC3)c1,?,-,?,0,?,2.39µM
COc1ccccc1-c1ccc(SCC(=O)NC2CCCCC2)nn1,0,-,0,0,?,0
O=C(O)C[n+]1ccccc1,-,0[9.22 µM],-,-,-,-
Cc1cc(C)cc(C(=O)OCC(=O)Nc2cccc(S(=O)(=O)NC3=NCCCCC3)c2)c1,0,0,0,0,?,0
COc1cc(OC)cc(C(=O)N[C@H](C(=O)OCC(=O)c2c[nH]c3ccccc23)C(C)C)c1,-,-,-,0,21µM,-
Cc1cccc(NC(=S)NC(=O)/C=C/c2ccccc2)n1,2.5µM,0,?,0,?,0
C=CCSC1=N/C(=C/c2ccsc2)C(=O)N1c1ccccc1,0,0,0,0,?,0
CN1CCC[C@@H]1c1cccnc1.O=C(O)c1ccccc1O.O=C([OH2+])c1ccccc1O.O=C([OH2+])c1ccccc1O.O=C([OH2+])c1ccccc1O.[Mn],-,0[9.22 µM],-,-,-,-
Cc1ccc(C(=O)Nc2ccc3c(c2)OCO3)cc1Cl,2.5µM,-,0.89µM,4.6µM,?,2.4µM
Cc1nn(-c2ccccc2)c2sc(-c3nnc(SCC(=O)O)o3)cc12,?,0,0,0,0,?
COc1cc(CC(=O)Nc2ccc(N3CCOCC3)cc2)cc(OC)c1OC,0,0,0,0,0,0
O=C(Nc1ccc([N+](=O)[O-])cn1)c1cccnc1,0,-,0,0,0,0
O=C(NCC1CCCO1)c1cc(-c2ccccc2F)no1 (stereo not given),2.8µM,-,?,?,?,15µM
Cc1ccc(/C=c2/sc3n(c2=O)CCCN=3)o1,2.8µM,13µM,?,?,?,15µM
COc1cc(/C=N/N(C)C)cc(Br)c1O,0,-,0,0,0,0
CC(=O)c1ccc(NC(=O)c2c(C)nn(-c3ccccc3)c2Cl)cc1,0,-,0,0,0,0
O=C(OCC(=O)N1CCCc2ccccc21)c1cccc(S(=O)(=O)N2CCOCC2)c1,0,-,0,0,0,0
C/C(=N\Nc1nc2ccccc2s1)c1cccs1,3.55µM,-,?,?,?,0.675µM
O=C(N/N=C/c1c(F)cccc1Cl)c1cc(C2CC2)[nH]n1,?,-,?,?,?,17µM
CCn1c(C)nc2cc(C(=O)NN=Cc3ccc([N+](=O)[O-])cc3)ccc21,-,-,-,0,0,-
CC(=O)Nc1ccc(-c2csc(Nc3cccc(C)n3)n2)cc1,1.6µM,-,1.8µM,0,?,9.5µM
CCOc1ccc(NC(=O)CN2C(=O)NC(CCSC)C2=O)cc1 (stereo not given),0,0,0,0,0,0
Cc1ccc(NC(=O)c2ccccc2Cl)c(Cl)c1,?,0,0,0,?,19µM
Cc1cc2nc(CSc3ccc(Cl)cc3)cc(=O)n2[nH]1,0,0,0,0,?,17µM
COCc1ccc(C(=O)Nc2cccc(S(=O)(=O)N(C)c3ccccc3)c2)cc1,-,-,-,0,18µM,-
SMILES,Rab9 promoter act,SMN2 splice enh,NPC1 promoter act,ELG1 genotox,ELG1 repair inh,FLuc modulator
Cc1c(N2C(=O)C(=O)/C(=C(/O)c3ccc(Cl)cc3)C2c2ccccc2)c(=O)n(-c2ccccc2)n1C (stereo not given),0,0,0,0,0,0
C=CCNc1nnc(-c2ccncc2)s1,0,0,0,0,0,0
COc1ccccc1NC(=O)c1sc2nc(C)c(C(=O)Nc3ccc(C)cc3C)c(-c3ccco3)c2c1N,-,0,-,-,-,0
Cc1ccc(Cn2c(=O)c3c(nc4n3CCN4c3cc(C)cc(C)c3)n(C)c2=O)cc1,-,-,-,-,-,0
O=C(Nc1nc2c(F)cccc2s1)C1CC1,?,-,?,0,?,?
CC(C)Nc1nnc(SCC(=O)Nc2ccc3c(c2)C(=O)c2ccccc2C3=O)s1,3.55µM,14.1µM,?,0,?,?
CCOC(=O)c1sc(-c2ccccn2)nc1C,0,0,0,0,?,26.9µM
COC(=O)c1cc(-c2ccc(Cl)cc2)n[nH]1,0,-,0,0,?,?
CCn1c(C)nc2cc(C(=O)N/N=C/c3ccc(O)cc3)ccc21,0,0,0,0,?,15.1µM
CCN(Cc1ccncc1)C(=O)c1cc(COc2ccc(C)c(C)c2)on1,0,-,0,0,0,0
Cc1ccc(NC(=O)CSc2nccn2Cc2ccccc2)cc1C,?,-,0,0,?,?
Cc1cccc(NC(=O)c2nc[nH]c2C(=O)NCCCCCNC(=O)OC(C)(C)C)c1,0,-,0,0,21µM,0
CN(CC(=O)Nc1ccc(Cl)c(C(F)(F)F)c1)C(=O)CCCc1nc2ccccc2c(=O)[nH]1,0,-,0,0,11µM,0
CN(C)c1ccc(/C=N/NC(=O)c2ccc3nc[nH]c3c2)cc1,0,-,0,0,?,13µM
COc1ccccc1NC(=O)c1cc(S(=O)(=O)NCc2ccccc2)ccc1F,0,0,0,0,16.4µM,0
CC(C)COc1cccc(C(=O)Nc2ccc(-c3nc4ncccc4o3)cc2)c1,-,0,-,-,-,0
COc1ccc(-c2cc(C(F)(F)F)n3nc(C(=O)Nc4cccc(Cl)c4Cl)cc3n2)cc1OC,-,0,-,-,-,0
COc1ccc(-c2cc(C(=O)N3CCN(c4ccccc4)CC3)c3ccccc3n2)cc1,0,0,0,0,0,2.69µM
CS(=O)(=O)c1ccc(-c2cccc(NC(=O)COc3ccc(Cl)cc3)c2)nn1,0,-,0,0,?,0
COc1cccc(NC(=O)c2ccc3c(c2)C(=O)N(CC2CCCO2)C3=O)c1 (stereo not given),0,-,0,0,0,17µM
Cc1cccc(C(=O)OCC(=O)Nc2c(C)n(C)n(-c3ccccc3)c2=O)c1,0,-,0,0,0,0
Cc1ccc(C(=O)O)cc1N=Cc1cc(Br)cc(Br)c1O,0,0,0,0,0,0
C=CCc1c(C)nc(SC)nc1Nc1ccc(C(=O)O)cc1,0,0,0,0,?,0
O=C(O)c1ccc(N=Cc2c(O)ccc3ccccc23)cc1,0,-,0,0,0,30µM
O=C(Nc1cccc(-c2ccc3nncn3n2)c1)C(F)(F)F,0,-,0,0,0,0
Cc1ccc(Nc2c(-c3ccc(N4CCOCC4)cc3)nc3ncccn23)cc1,0,0,0,0,0,?
Cn1nnc(NC(=O)c2ccc3ccccc3c2)n1,0,0,0,0,?,15µM
COc1ccc(Cl)cc1NC(=O)CSc1nc2c([nH]c3ccccc32)c(=O)n1-c1ccccc1,-,-,-,-,-,0
COc1cccc(CN(C)C(=O)c2ccccc2Sc2ccccc2C#N)c1OC,0.45µM,-,0.32µM,0,?,8.5µM
